This is part of a sample that, as a whole, favours compounds with a hit. Of some 83,000 tested, about 20% had one in any assay.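 Each cell line was grown in a 96-well plate and treated with one concentration of compound for 48 hours. Values below 10 were considered active.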 The source made the active and inactive calls.

These results are taken from PubChem BioAssay (NCI).

In the experiment the test system is MOLT-4 leukemia. In words: NCI-60 one-dose screen, 48 h (100 = growth as untreated, 0 = no growth, -100 = all killed). The following applies: 10 µM unless noted.
Consider `CCN(CC)CCCCCCNc1cc(OC)cc2cccnc12`, for which the growth is -57.3% (active).

As for `COc1ccccc1Nc1cc(O)c2c(=O)cc(-c3ccccc3)oc2c1`, the growth was 25.9% (inactive). Turning to `COc1ccc(C(O)c2cc3c(N)c(C(=O)Nc4ccc(Cl)cc4)sc3nc2C)cc1` (stereo not drawn), the growth is 15.5% (inactive). In the case of `COc1cc(NCC(O)CN(CC(C)C)CC(C)C)c2nc(C)ccc2c1` (stereo not drawn) it was 78% (inactive). For `CCCCCCCCCCN=C(N)N=C(N)N` the value was 30.8% (inactive). In the case of `COc1ccc(C(O)c2cc3c(N)c(C(=O)Nc4cccc(Br)c4C)sc3nc2C)cc1` (stereo not drawn) it was 23.1% (inactive). Consider `CCCCCCCCCCCCCCCCCCOc1ccccc1N`, for which the growth is 22.9% (inactive). In the case of `CC(=O)O[C@H]1CC[C@@]2(C)[C@@H](CC[C@@H]3[C@@H]2CC[C@@]2(C)[C@H]3CC[C@]2(O)C(C)=O)C1` it was 97.6% (inactive); in that of `CCC1(CC)NC(=O)c2c(c3ccc(Cl)c(Cl)c3n2C)C1C#N` (stereo not drawn), 4.72% (active); in that of `COc1ccc(C2CC(c3cccc(Nc4ccncc4)c3)=NN2c2cc(Cl)cc(Cl)c2)cc1` (stereo not drawn), -2.82% (active). In the case of `CC(=O)Nc1ccc(S(=O)(=O)NC2CCCCC2)cc1` it was 101% (inactive); in that of `Clc1ccc(N2N=C(c3cccc(Nc4ccncc4)c3)CC2c2ccccc2)cc1` (stereo not drawn), 89.4% (inactive). For `CN1C2CCC1CN(c1cnc(C(=O)Nc3cc(F)cc4cccnc34)cn1)C2` the value was 21.1% (inactive); for `C=Cc1cc[n+](CCCCCCCCCCCC)cc1`, 94.7% (inactive); for `CCCCCCCCCCCCCCCC(=O)OC[C@@]1(O)C[C@@]23CC[C@@H]4C(C)(C)[C@H](O)CC[C@@]4(C)[C@@H]2CC[C@H]1C3`, 101% (inactive). Consider `O=C(CN1CCOCC1)Nc1ccc2ncnc(Nc3ccc(OCc4cccc(F)c4)c(Cl)c3)c2c1`, for which the growth is 47.9% (inactive). For `Clc1cc(Cl)cc(N2N=C(c3cccc(Nc4ccncc4)c3)CC2c2ccccc2)c1` (stereo not drawn) the value was 2.51% (active); for `C[C@]12CCc3nc(Nc4cccc(O)c4)sc3C1=CC[C@@H]1[C@@H]2CC[C@]2(C)/C(=N\NC(N)=S)CC[C@@H]12`, 5.41% (active). In the case of `Cc1c2c(cc[n+]1Cc1ccccc1)c1ccc(OCc3ccccc3)cc1n2Cc1ccccc1` it was -51% (active); in that of `O=C(O)CNC(=O)CN1C(=O)c2ccccc2C1=O`, 91.8% (inactive).

For `O=C(Nc1nc2ccc(C(=O)N3CCN(c4ccc(Cl)c(Cl)c4)CC3)cc2s1)c1ccc(NCCc2ccccc2)c([N+](=O)[O-])c1`, the growth was 95.7% (inactive). As to `COc1ccccc1-c1c(-c2ccc(Cl)cc2)c2cc3c(cc2[nH]c1=O)OCCO3`, the growth was 3.15% (active). Take `O=S(=O)(NCCNc1nccc(-c2c(-c3ccc(F)c(O)c3)nc3occn23)n1)c1ccccc1`: the growth is 47.8% (inactive). For `Clc1cc(Cl)cc(N2N=C(c3cccc(Nc4ccncc4)c3)CC2c2ccc(Br)cc2)c1` (stereo not drawn) the value was 3.97% (active); for `Cn1c(COC(=O)NCCn2ccnc2)nc2c(N3CCOCC3)nc(-c3ccccc3)nc21`, -10.3% (active).

Take `Cc1c2c(cc[n+]1Cc1ccc(F)cc1)c1ccc(OCc3cccc(F)c3)cc1n2Cc1cccc(F)c1`: the growth was -62.4% (active). `CCCOc1nc(SCCC)nc2c1cnn2-c1ccccc1`: the growth was 141% (inactive).

As for `Cc1ccc(/C=C/C(=O)c2ccc(N)cc2)c(C)c1`, the growth was -41.1% (active). In the case of `Cc1cc(C)c(C=O)c(C)c1` it was 85% (inactive); in that of `COc1ccc(-c2c(-c3ccccc3)noc2N)cc1OC`, 99.3% (inactive). For `O=C1c2cccnc2C(=O)c2nc3cc(N4CCN(C5CC5)CC4)ccc3nc21` the value was 26.2% (inactive); for `c1ccc(N2N=C(c3cccc(Nc4ccncc4)c3)CC2c2ccc3c(c2)OCO3)cc1` (stereo not drawn), 7.98% (active); for `COc1cc(NCC(C)(O)CN(CC(C)C)CC(C)C)c2nc(C)ccc2c1` (stereo not drawn), 80.7% (inactive). For `C[C@@H]1CN(Cc2ccc(/C=C/c3n[nH]c4ccc5nc(-c6cn[nH]c6C(F)(F)F)c6c(c5c34)CCCC6)cc2)C[C@H](C)O1` the value was 12.6% (inactive); for `CC1(C)CCCN1CCCN1c2ccccc2Sc2ccc(Cl)cc21`, 41.7% (inactive); for `CC1CCN(C(=O)OCc2nc3nc(Cl)nc(N4CCOCC4)c3[nH]2)CC1`, 0.0264% (active). Regarding `CC1(C)CN(c2cnc(C(=O)Nc3cc(F)cc4cccnc34)cn2)CCN1`, the growth is 38.5% (inactive). Regarding `Cn1c(COC(=O)NCCN2CCOCC2)nc2c(N3CCOCC3)nc(-c3ccccc3)nc21`, the growth is -16.2% (active).
